From PubChem BioAssay
BJeLR lethal: kills HRASV12-expressing BJeLR cells; BJeLR (HRASV12) viability, CellTiter-Glo ATP luminescence, 48 h; inhibition, % (concentration not given with the values); actives 0.17% (n = 300,000); AID 1554; in the data active = inhibition above about 50%; inconclusive = no clear call, values can overlap the other calls
MazEF act: increases E. coli MazEF RNase cleavage of RNA; P0AE70; FAM/BHQ RNA-DNA oligo cleavage fluorescence, 5 h; activation, % at 20 µM; actives 0.32% (n = 350,000); in the data active = activation above about 50%
Target sequence (P0AE70 whole entry, looked up): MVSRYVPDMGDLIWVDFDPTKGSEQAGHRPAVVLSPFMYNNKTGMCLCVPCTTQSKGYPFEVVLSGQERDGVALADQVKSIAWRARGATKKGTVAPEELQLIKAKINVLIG
PrPC surface inh: cell surface PrPC inhibition, primary TR-FRET screen; TR-FRET read-out; inhibition, % at 13.8 µM; actives 0.43% (n = 370,000); AID 720596; in the data active = inhibition above about 24%; also: 0% = median of the test wells and 100% = reference compound wells
PrP UTR inh: inhibition of PrP 5' UTR reporter expression | inhibition, % (test concentration not listed) | actives 0.35% (n = 340,000) | cell-based PrP 5' UTR mRNA reporter, plate reader; in the data active = inhibition above about 52%; also: 0 = median of the neutral control wells
PrP UTR cherry: prion 5' UTR mRNA inhibition, cherry-pick retest; cell-based prion protein 5' UTR reporter, plate reader; AID 504592; inhibition, % at 2.5 µM; actives 48% (n = 1,100); shares compounds with PrP UTR inh; in the data active = inhibition above about 54%; inconclusive = no clear call, values can overlap the other calls
* hit, by the source's call. A selection: hits, their analogues and other compounds. The true share with any hit is near 1.1%.

Results for O=C(Nc1c(-c2cccs2)nc2ccccn12)c1ccccc1F ?
BJeLR lethal: -6; MazEF act: -5; PrPC surface inh: 2; PrP UTR inh: 82*; PrP UTR cherry: -25

What do the screens show for `CCN(C[C@H]1N[C@@](C)(C(=O)OC)[C@H]2C(=O)N(C)C(=O)[C@@H]12)C(=O)c1ccc(C(C)(C)C)cc1`?
MazEF act: 2; PrPC surface inh: -3; PrP UTR inh: 58*; PrP UTR cherry: -12

How did O=C(CSc1nnc(-c2ccccn2)n1-c1ccccc1)c1ccc2c(c1)OCO2 do in these assays?
PrPC surface inh: 1

What do the screens show for `CC(=O)C[C@H](O)CC(=O)[C@@H]1OC(=O)CCCCCc2ccccc21`?
MazEF act: 8; PrPC surface inh: 0; PrP UTR inh: 90*; PrP UTR cherry: -51

What do the screens show for `Cc1ccc(CNC(=O)[C@@H](Cc2ccccc2)NC(=O)[C@H]2O[C@@H](n3ccc(N)nc3=O)[C@H](O)[C@@H]2O)o1`?
PrPC surface inh: 0

What do the screens show for `COc1ccc(OC/C(O)=C(\C#N)c2nc3ccccc3[nH]2)cc1`?
BJeLR lethal: 3; MazEF act: 2; PrPC surface inh: -1; PrP UTR inh: -7

Results for C=C1CC(Cn2cc(Br)c(=O)[nH]c2=O)(c2ccc(-c3ccccc3)cc2)OC1=O (stereo not drawn) ?
MazEF act: -17; PrPC surface inh: 3; PrP UTR inh: 61*; PrP UTR cherry: 72*

Results for CC(C)Cc1nc(N2CCC(C(N)=O)CC2)c2nnn(Cc3ccccc3)c2n1 ?
BJeLR lethal: -2; MazEF act: -15; PrPC surface inh: -4; PrP UTR inh: -20

Results for COc1ccc(OC)c(NC(=O)c2ccccc2N(Cc2ccccc2)C(=O)C(C)Cl)c1 (stereo not drawn) ?
PrPC surface inh: -6

What do the screens show for `COC(=O)[C@]12C[C@H](CC(=O)NCc3cccs3)C(=O)N(Cc3ccccc3)C1=C[C@H](C(C)(C)C)O[C@@H]2C`?
PrPC surface inh: 7

Results for CC1CCCN(c2ccc([N+](=O)[O-])cc2C(=O)c2ccccc2)C1 (stereo not drawn) ?
BJeLR lethal: 58*; MazEF act: 0; PrPC surface inh: 7; PrP UTR inh: 61*; PrP UTR cherry: 80*

What do the screens show for `Nc1ccc(Cn2ccc3c4c(N)nc(N)nc4ccc32)cc1`?
MazEF act: 10; PrPC surface inh: 9; PrP UTR inh: 62*; PrP UTR cherry: -11

How did O=C(Nc1ccc(N2CCCCCC2)cc1)c1ccccc1Cl do in these assays?
BJeLR lethal: 11; MazEF act: 6; PrPC surface inh: 9; PrP UTR inh: -44

What do the screens show for `Cc1cccc(C2=NN(c3ccc(Br)cc3)[C@@H](C(=O)N3CCOC3=O)[C@@H]2c2ccc(F)cc2)c1`?
BJeLR lethal: 9; MazEF act: -4; PrPC surface inh: 4; PrP UTR inh: -22

Results for O=C(Nc1ccc(Cl)cc1)Nc1ccc(Cl)c(Cl)c1 ?
MazEF act: 3; PrPC surface inh: 8

Results for CC(C)(C)C(=O)/C(C#N)=C/c1cccs1 ?
BJeLR lethal: 0; MazEF act: -6; PrPC surface inh: 0; PrP UTR inh: 10

How did CC12CCC3C(CCC4(O)CC(O)CCC34C=NO)C1(O)CCC2C1=COC(=O)C1 (stereo not drawn) do in these assays?
MazEF act: 17; PrPC surface inh: 4; PrP UTR inh: 89*; PrP UTR cherry: 85*

Results for Cc1ccc(S(=O)(=O)NCCC(=O)N2CC(C)OC(C)C2)cc1 (stereo not drawn) ?
BJeLR lethal: -1; MazEF act: 8; PrPC surface inh: 1; PrP UTR inh: 75*; PrP UTR cherry: 12

How did COc1ccc(CCNc2cc(N3CCN(C(=O)c4ccc(C)cc4)CC3)ccc2[N+](=O)[O-])cc1OC do in these assays?
BJeLR lethal: 11

What do the screens show for `CCCC[C@H]1C2CC(OC(=O)Nc3ccc(C#N)cc3)C(C2)[C@H]2CCCCN21` (stereo partly drawn)?
PrPC surface inh: -3

Results for C=CCN=C1NN=C(c2ccc3c(c2)OCCO3)CS1 ?
BJeLR lethal: 4; MazEF act: -21; PrPC surface inh: -3; PrP UTR inh: 59*; PrP UTR cherry: 79*

How did CN(C(=O)CSc1nc(-c2ccccc2)cs1)C1CCS(=O)(=O)C1 (stereo not drawn) do in these assays?
BJeLR lethal: -6; MazEF act: 8; PrPC surface inh: 0; PrP UTR inh: 85*; PrP UTR cherry: -30

What do the screens show for `COc1ccc(CCNC(=O)C2CC2)cc1`?
BJeLR lethal: 3; MazEF act: 6; PrPC surface inh: 1; PrP UTR inh: -10

What do the screens show for `CC1(C)CC[C@]2(C(=O)n3ccnc3)CC[C@]3(C)[C@H](C(=O)C=C4[C@@]5(C)C=C(C#N)C(=O)C(C)(C)[C@@H]5CC[C@]43C)[C@@H]2C1`?
MazEF act: -7; PrPC surface inh: 5; PrP UTR inh: 94*; PrP UTR cherry: 97*

Results for COC(=O)[C@]12C[C@H](CC(=O)N3CCOCC3)C(=O)N(CCc3ccc(OC)c(OC)c3)C1=C[C@H](C(C)(C)C)O[C@@H]2C ?
PrPC surface inh: -1

What do the screens show for `O=S(=O)(c1ccccc1)N1CCCc2nc(-c3ccc(Br)cc3)ccc21`?
PrPC surface inh: -2

What do the screens show for `Cc1cc(N2CCN(Cc3ccccc3)CC2)n2nc(C)nc2n1`?
PrPC surface inh: 2

How did O=C1NC[C@@H](CCCCN2C[C@H](Cc3ccc(O)cc3)N(CC3CCCCC3)C(=O)C2=O)N(Cc2ccccc2)C1=O do in these assays?
PrPC surface inh: 10

Results for CCCCS(=O)(=O)N1CCCc2nc(-c3ccc(Br)cc3)ccc21 ?
PrPC surface inh: 2

Results for COc1cc2cc(C#N)c(SCC(=O)N3CCOCC3)nc2cc1OC ?
BJeLR lethal: -7; MazEF act: 1; PrPC surface inh: -4; PrP UTR inh: 72*; PrP UTR cherry: -29

How did COc1cccc(CCNc2ccc(N3C(=O)CC(C)C3=O)cc2[N+](=O)[O-])c1 (stereo not drawn) do in these assays?
BJeLR lethal: 7; MazEF act: 7; PrPC surface inh: -24; PrP UTR inh: -30

Results for CCCCN=C[C@]12CCC(O)CC1(O)CCC1[C@@H]2CC[C@]2(C)[C@H](C3C=CC(=O)O3)CCC12O (stereo partly drawn) ?
BJeLR lethal: 68*; MazEF act: -9; PrPC surface inh: 5; PrP UTR inh: 83*; PrP UTR cherry: 78*

How did CC(C)(C)C(=O)Nc1cccc(-c2nnc(-c3cccc(NC(=O)C(C)(C)C)c3)o2)c1 do in these assays?
BJeLR lethal: 4; MazEF act: 8; PrPC surface inh: 0; PrP UTR inh: 59*; PrP UTR cherry: -44

How did CCNC(=O)CC1C(=O)N(CC)C(=S)N1NC(=O)c1cccnc1 (stereo not drawn) do in these assays?
BJeLR lethal: 4; MazEF act: 8; PrPC surface inh: -1; PrP UTR inh: 80*; PrP UTR cherry: -8

How did C=CCN=C1NN=C(c2cc(C)n(CC=C)c2C)CS1 do in these assays?
BJeLR lethal: 6; MazEF act: -9; PrPC surface inh: -4; PrP UTR inh: 83*; PrP UTR cherry: 79*
